In all, about 390,000 compounds went through this assay and about 2,600 (0.67%) were called active. The sample holds actives, similar compounds and a random draw of the others, so the mix is not that of the screen.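 How the source made its calls: active means mean inhibition of replicates at least 50% and at least half of replicates each reaching 50%; inconclusive means half or more replicates reach 50% but mean below 50%; inactive means the rest.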
target: Transforming acidic coiled-coil-containing protein 3 (Homo sapiens) (UniProt Q9Y6A5); assay: disruptors of ARNT/TACC3 protein interaction, primary screen, biochemical, AlphaScreen, single concentration (AID 623870); settings: AlphaScreen His-ARNT PAS-B/GST-TACC3 binding, luminescence; at 9.99 µM; active compounds read high; TACC3 fragment carries E629A point mutation;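 further: 0% = complete ARNT plus TACC3 wells and 100% = ARNT alone without TACC3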

inhibition, active:
Cc1cc(C(=O)N/N=C/c2cc([N+](=O)[O-])cc(C)c2O)n[nH]1 64.3%
CCN(CC)c1ccc(/C=N/NC(=O)c2cnccn2)c(O)c1 53.5%
Cc1ccc(NC(=O)CSc2nn3c(=O)c(C)nnc3s2)cc1Cl 56.2%
COc1ccccc1Nc1nc(N)nc(CN(C)C2CCCCC2)n1 54%
O=C(CN1C(=O)COc2ccccc21)Nc1ccc(F)cc1 55.9%
O=C(COc1ccccc1F)Nc1nc(-c2ccccn2)cs1 69.7%
C[C@@H]1CN([C@@H](C)CO)C(=O)c2cc(NC(=O)CCCN(C)C)ccc2O[C@@H](C)CCCCO[C@H]1CN(C)C(=O)Nc1cccc2ccccc12 39.5%
CCN(CC)CCOc1ccc2c(c1)C(=NNC(=O)c1ccccn1)c1cc(OCCN(CC)CC)ccc1-2 58.8%
CC(C)(C)Nc1nc(-c2ccccn2)nc2ccccc12 93%
O=C(N/N=C/c1cccc2cccnc12)[C@H]1C[C@@H]1c1ccccc1 73.3%
Cc1cccc(-n2cnc(C(=O)NNC(=S)Nc3ccccc3)c2)n1 70.3%
O=C(Nc1nnc(-c2ccco2)o1)c1ccc(S(=O)(=O)N2CCOCC2)cc1 79.1%
CNC[C@H]1Oc2cc(C#Cc3ccccn3)ccc2S(=O)(=O)N([C@H](C)CO)C[C@@H]1C 47.7%
Cc1ccc(NC(=O)CNCc2ccccn2)cc1S(=O)(=O)N(C)C 71%
Cc1ccccc1Nc1nc(N)nc(CN2CCN(c3ccccn3)CC2)n1 86%
O=C(CSc1ccc(-c2ccccn2)nn1)Nc1ccccc1 58.5%

inhibition, inactive:
C[C@@H]1CN([C@@H](C)CO)S(=O)(=O)c2ccc(C3=CCCC3)cc2O[C@H]1CN(C)C(=O)CC1CC1 3.76%
COc1cc(Cl)cc(C2NC(=O)NC(C)=C2C(=O)NCc2ccccc2)c1O (stereo unspecified) -0.141%
Cc1noc(C)c1NC(=O)Nc1ccc2c(c1)C(=O)N([C@H](C)CO)C[C@H](C)[C@H](CN(C)Cc1ccc(C(=O)O)cc1)OCCCC[C@H](C)O2 -1.31%
O=C(c1cccc(F)c1)N1CCN(c2ccc([N+](=O)[O-])c3cccnc23)CC1 -1.2%
CN1C(=O)c2cc(NC(=O)Nc3ccccc3Cl)ccc2OC[C@H]2O[C@H](CC(=O)NCCCN3CCOCC3)CC[C@H]21 -6.44%
CCCc1[nH]nc2c1C(c1ccc(Br)s1)C(C#N)=C(N)O2 (stereo unspecified) 3.43%
O=C(Nc1cc(F)ccc1F)N1CCCCN2[C@H](C1)[C@H](c1ccc(-c3cccnc3)cc1)[C@@H]2CO -4.21%
CCCC(=O)Nc1ccc2c(c1)OC[C@H](C)N(C(=O)C1CCCC1)C[C@@H](C)[C@H](OC)CN(C)C2=O -5.43%
COc1ccc(S(=O)(=O)N2C[C@@H](O)COC[C@H]3O[C@H](CC(=O)N[C@H]4CCN(Cc5ccccc5)C4)CC[C@@H]32)cc1 -2.17%
O=C(NC[C@@H]1[C@@H](c2ccccc2)[C@H](CO)N1C(=O)Cc1cccnc1)C1CC1 -0.188%
Cc1ccc(Cc2nnc(SCC(=O)Nc3ccccc3C)[nH]c2=O)cc1 -1.06%
C[C@H](CO)N1C[C@H](C)[C@@H](CN(C)C(=O)C2CCC2)Oc2cc(C3=CCCCC3)ccc2S1(=O)=O 7.82%
O=C(NNC1=NCCC1)c1cccc(S(=O)(=O)N2CCCCC2)c1 30.6%
CCC(C)[C@@H](C(=O)N1CCNCC1)n1cc(CCCCN)nn1 (stereo partly specified) 7.8%
O=C(OCC(=O)c1cccs1)c1ccc([N+](=O)[O-])o1 -2.19%
CN(C)C(=O)c1cccc(-c2ccc3c(c2)[C@H]2[C@H](CCN2C(=O)Cc2ccccc2)[C@H](CO)N3)c1 -7.24%
CN1C[C@H]2[C@@H](c3ccccc31)[C@@H](CO)N2Cc1ccccc1 2.13%
O=C1CSC(=S)N1/N=C/c1ccc(O)c([N+](=O)[O-])c1 12.1%
CCCN(C)C[C@@H]1Oc2cc(-c3ccc(C)cc3)ccc2S(=O)(=O)N([C@@H](C)CO)C[C@H]1C 3.53%
COc1ccc(NC(=O)N(C)C[C@H]2OCCCC[C@@H](C)Oc3ccc(NS(=O)(=O)c4ccc(F)cc4)cc3C(=O)N([C@H](C)CO)C[C@H]2C)cc1 -5.89%
COc1ccccc1Nc1nc(N)nc(CSC(=S)N2CCOCC2)n1 0.944%
C[C@@H]1CN([C@@H](C)CO)C(=O)c2cc(NC(=O)C3CCCCC3)ccc2O[C@@H]1CN(C)S(=O)(=O)c1ccc(F)cc1 -1.9%
O=C(c1ccccc1)c1cccn1CC(=O)N1CCN(c2ccc(F)cc2)CC1 1.56%
CCC(=O)N[C@H]1CC[C@H](CCn2cc(-c3cccc(OC)c3)nn2)O[C@H]1CO -6.96%
C[C@H](CO)N1C[C@H](C)[C@@H](CN(C)Cc2ccncc2)Oc2ncc(C#CC3CC3)cc2C1=O -1.14%
Cc1ccc(-c2ccc(/C=C(\C#N)C(N)=S)o2)c([N+](=O)[O-])c1 1.03%
CCOC(=O)C1CCN(C(=O)C2CCN(S(=O)(=O)CC)CC2)CC1 -3.42%
Nc1nonc1-n1nnc(C(=O)N/N=C/c2cc(Br)ccc2O)c1CSC1=NCCS1 17.4%
COCCCNC(=O)Cn1cc(C(=O)C2CC2)c2ccccc21 1.82%
Cc1cc(S(=O)(=O)NCc2ccccn2)c(Cl)cc1Cl -1.4%
CO[C@@H]1CN(C)C(=O)c2cc(NC(=O)C3CC3)ccc2OC[C@@H](C)N(Cc2nccs2)C[C@@H]1C -5.42%
O=C(NNc1nc(N2CCCC2)nc(N2CCCC2)n1)c1ccccc1 -2.38%
O=C(NNC(=S)Nc1ccccc1)c1cccc(S(=O)(=O)N2CCOCC2)c1 0.545%
COc1ccc(Cc2nnc(SCC(=O)Nc3ccc(C)c(Cl)c3)[nH]c2=O)cc1 -0.289%
C[C@H]1CN([C@@H](C)CO)S(=O)(=O)c2ccc(-c3ccncc3)cc2O[C@@H]1CN(C)C(=O)CC1CC1 -7.68%
N#CC1=C(N)Oc2c(sc3ccccc23)C1c1ccco1 (stereo unspecified) 34.5%
Cc1ccc(S(=O)(=O)Nc2ccc3c(c2)CC(=O)N([C@@H](C)CO)C[C@@H](C)[C@@H](CN(C)S(=O)(=O)c2ccccc2)O3)cc1 -1.52%
CC(C)NC(=O)N(C)C[C@H]1Oc2cc(C#Cc3ccccn3)ccc2S(=O)(=O)N([C@H](C)CO)C[C@@H]1C -1.38%
Cc1ccc(NC(=O)C2CC2c2ccccc2)cc1 (stereo unspecified) -4.03%
C[C@@H]1CN([C@@H](C)CO)C(=O)Cc2cc(NC(=O)Nc3ccc(F)cc3)ccc2O[C@@H]1CN(C)C(=O)NC1CCCCC1 0.811%
C[C@@H]1CN([C@@H](C)CO)C(=O)c2cc(NC(=O)Cc3ccccc3)ccc2O[C@@H](C)CCCCO[C@H]1CN(C)C(=O)Nc1cccc2ccccc12 1%
Cn1c(=NC(=O)c2ccco2)sc2cccc(F)c21 -2.41%
O=C(Nc1ccccc1)Oc1cccc2cccnc12 -7.89%
Cc1ccc(S(=O)(=O)NCC[C@H]2CC[C@@H](NS(=O)(=O)c3ccccc3Cl)[C@H](CO)O2)cc1 2.36%
Cc1coc2c1c(C)cc1oc(=O)c(CC(=O)NCC(=O)N[C@H](C(=O)O)C(C)C)c(C)c12 2.88%
Cc1ccccc1S(=O)(=O)N1C[C@H](O)COC[C@H]2O[C@H](CC(=O)N3CCCCC3)CC[C@@H]21 1.95%
CO[C@H]1CN(C)C(=O)c2ccc(NC(C)=O)cc2OC[C@@H](C)N(C(=O)c2ccncc2)C[C@@H]1C 34.9%
Cc1ccccc1Nc1nc(N)nc(CSc2nnc3ccccn23)n1 -0.395%
CC(C)NC(=O)N(C)C[C@H]1OCCCC[C@H](C)Oc2ccc(NC(=O)CCCN(C)C)cc2C(=O)N([C@@H](C)CO)C[C@H]1C -0.512%
COc1ccc(CNC(=O)COc2cccnc2[N+](=O)[O-])cc1 -14.8%
COc1cccc(-c2coc3cc4oc(=O)c(CC(=O)O)c(C)c4cc23)c1 17.2%
C[C@@H]1CCCCO[C@H](CN(C)C(=O)Nc2cccc3ccccc23)[C@H](C)CN([C@@H](C)CO)C(=O)c2cc(NC(=O)CCCN(C)C)ccc2O1 14.2%
C=CCOc1ccc(/C=N/NC(=O)C(C)Sc2ccccn2)cc1OCC (stereo unspecified) 14.2%
COc1ccccc1C#Cc1ccc([C@@H]2[C@H](CO)N3CCCCN(CCC(F)(F)F)C[C@@H]23)cc1 26%
CCCc1cc(=O)oc2c(C)c(O)c(CN3CCCCC3)cc12 0.049%
